This is a sample that favours compounds with a hit; in the whole collection about 0.47% have one here.
AID inhibitor: inhibitors of human activation induced cytidine deaminase | Q9GZX7 | AID deamination FRET fluorescence, UDG-coupled, 4 h | Potency, µM (doses to about 115 µM), usual class: inhibitors | hit rate 0.32% among 91,000 | AID 1347428; further: nearly all actives have a fitted effect of over 25% in size
Target sequence (Q9GZX7 whole entry, looked up): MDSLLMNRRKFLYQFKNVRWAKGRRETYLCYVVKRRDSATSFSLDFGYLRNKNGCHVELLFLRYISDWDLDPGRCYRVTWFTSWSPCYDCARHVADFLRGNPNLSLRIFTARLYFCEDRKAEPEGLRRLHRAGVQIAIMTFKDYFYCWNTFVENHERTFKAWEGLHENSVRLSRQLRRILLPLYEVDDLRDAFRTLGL
UDG counterscr: UDG inhibition counter-screen | FRET deamination/UDG coupled assay, UDG read, 4 h | Potency, µM (top dose mostly 115 µM), for inactives: top-dose activity change, negative = inhibition, most hits filed as inhibitors | hit rate 0.14% among 91,000 | AID 1347430; further: nearly all actives have a fitted effect of over 65% in size
An asterisk follows results filed as active; i = inactive; ? = inconclusive; [ ] = dose if it differs, or a comment. The call rests on the fitted dose curve; in most records, active means well fitted curve in the direction sought with a large enough effect; inconclusive means small, poorly fitted or top-dose-only effect, or another doubt; inactive means no such curve, though single readings can be large; an effect the other way counts as inactive or inconclusive. On the % scale 0 is the no-effect control and ±100 the full control effect; potency means the concentration at half of the fitted maximal effect.

SMILES | AID inhibitor | UDG counterscr
CC(=O)N1CCc2c(sc3nc(SCC(C)C)n(-c4ccc(C)c(Cl)c4)c(=O)c23)C1 | 25.1µM* | 79.4µM*
Cc1ccc(CN(Cc2ccco2)C(=O)COc2cccc(C)c2C)o1 | 39.8µM* | -7.8%[57.5 µM]
CCOC(=O)c1cccc(Nc2nc(C(=O)OCC)nc3ccccc23)c1 | i | 6.9%
COc1cc(/C=C(/C#N)c2ccccc2F)cc(I)c1OC | i | -6.8%
COc1ccc(CCNC(=O)Cn2c(=O)c3cccn3c3ccccc32)cc1OC | i | 0.2%[57.5 µM]
CCOc1ccc(-n2c(Cc3ccccc3)nnc2SCc2nc(-c3cccs3)no2)cc1 | 31.6µM* | ?
Oc1c(C(c2ccc(Cl)cc2)N2CCC3(CC2)OCCO3)sc2nc(-c3ccco3)nn12 (centres undefined) | i | -16.8%[57.5 µM]
O=C(O)c1cc(Nc2nc(-c3ccccc3)cs2)ccc1O | ? | 10.6%
CCC1CCCCN1S(=O)(=O)c1ccc2c(c1)CCCN2C(C)=O (centres undefined) | i | -0.3%
COc1ccc(NCC(=O)NNC(=O)CCOc2ccccc2OC)cc1 | i | -7.8%
CN1CCN(CCNC(=O)c2cnn(-c3cccc(Cl)c3)c2C2CCN(C(=O)OC(C)(C)C)CC2)CC1 | i | -16.0%
Cc1cc(C)cc(CCCCCCCCCCCC(=O)O)c1 | 79.4µM* | -3.0%
COc1ccc(CC(=O)Nc2ccc3nc(Nc4cccc(Cl)c4)cc(C)c3c2)cc1 | i | -10.0%
COc1ccc(Cl)cc1CNCCSc1nnnn1C | i | -1.0%
COc1ccc(CNc2nc(SCc3ccccc3Cl)nc3ccccc23)cc1 | ? | -4.9%[57.5 µM]
CC(C)(C)C1CCC(OC(=O)c2c(F)cccc2Cl)CC1 (centres undefined) | i | -11.4%
Cc1cc(C)c(OCC(=O)N(Cc2ccco2)Cc2ccco2)c(C)c1 | 44.7µM* | -0.8%[57.5 µM]
CCOc1ccc(NC(=O)CCc2c(C)nc3nc(-c4cc(OC)cc(OC)c4)nn3c2C)cc1 | i | -12.7%
CN(CC(=O)NCc1ccc(Cl)cc1)S(=O)(=O)c1ccc2c(c1)c(=O)n(C)c(=O)n2C | i | 1.3%
O=C(c1ccc2c(Cl)c3c(nc2c1)CCCC3)N1CCN(c2ccc(Cl)cc2)CC1 | i | 0.6%
O=C(Cc1c(F)cccc1Cl)NCCC12CC3CC(CC(C3)C1)C2 | i | -1.4%
CCCOc1ccc(-c2nn(-c3ccccc3)cc2C2NC(=O)NC(C)=C2C(=O)OCC)cc1 (centres undefined) | ? | 89.1µM*
O=C(c1ccc2c(Cl)c3c(nc2c1)CCCC3)N1CCN(c2cccc(C(F)(F)F)c2)CC1 | i | 1.0%
O=c1n(Cc2ccc(F)cc2)nc2n1-c1cc(Cl)ccc1OC2 | i | 2.0%
COc1ccc(-c2c3c(=O)n(C)c(=O)n(C)c3c3n2-c2ccccc2NC3c2ccccc2OC)cc1 (centres undefined) | ? | 79.4µM*
SMILES | AID inhibitor | UDG counterscr
COc1ccc(-n2nc(C)c3c2NC(=O)CC3c2ccc(O)cc2)cc1 (centres undefined) | i | -2.5%
O=C(Nc1cc(C(F)(F)F)ccc1Cl)c1cc(-c2cccs2)nc2ccccc12 | i | -7.1%
CC(NC(=O)CN1C(=O)COc2ccc(S(=O)(=O)N3CCCCCC3)cc21)c1ccccc1 (centres undefined) | i | -5.1%
CCCCc1noc(CN2CCC(c3nc4cc(Cl)ccc4o3)CC2)n1 | i | -11.3%
Cn1c(=O)c2c(-c3ccccc3)n3c(c2n(C)c1=O)C(c1cc(Cl)ccc1O)Nc1ccccc1-3 (centres undefined) | i | ?
Cc1ccccc1N1CC(C(=O)Nc2ccccc2C(=O)N(C)Cc2ccccc2)CC1=O (centres undefined) | i | -13.6%
CSc1cccc(NS(=O)(=O)c2cn(C)c(C)n2)c1 | i | -7.4%
Cc1ccc2nc(Cl)c3cc(C(=O)NCCCN(C)Cc4ccccc4)sc3c2c1 | ? | 79.4µM*
Cc1ccc(Sc2c(C)nn(-c3ccccc3)c2OC(=O)CC(C)C)cc1 | ? | -18.9%
Cc1ccc(CN(Cc2ccco2)C(=O)COc2c(C)cc(C)cc2C)cc1 | ? | -29.8%
Cc1ccc(Nc2nc(-c3ccc(F)cc3)cs2)cc1 | i | -10.5%
Cc1cccc(N2CCN(c3ncnc4onc(-c5ccc(F)cc5)c34)CC2C)c1 (centres undefined) | ? | 79.4µM*
Cc1c(Cl)cccc1-n1ncc(C(=O)N2CCN(c3ncccn3)CC2)c1C1CCN(C(=O)OC(C)(C)C)CC1 | i | -8.5%
COc1ccc(NC(=O)C(C)n2cccn2)cc1Cl (centres undefined) | i | 0.2%
CCN(CC)CCCNC(=O)c1oc2c(c1C)-c1nn(Cc3ccc(Cl)cc3)cc1CC2 | i | -12.3%[57.5 µM]
Cc1cccc(N2CCN(C(=O)c3cc4ccc5cccnc5c4[nH]3)CC2C)c1 (centres undefined) | 35.5µM* | ?
COc1ccc(-c2noc(CSc3nnc(-c4ccncc4)n3-c3cccc(C)c3)n2)cc1OC | ? | 79.4µM*
COc1ccc(S(=O)(=O)N2CCn3cccc3C2c2ccc(C)cc2)cc1C (centres undefined) | i | 79.4µM*
CCOC(=O)N1CCc2c(sc(NCc3ccc(N(C)C)cc3)c2C(=O)Nc2ccc(OC)cc2)C1 | 50.1µM* | -28.7%
CCN(CC)CCNC(=O)c1ccc2c(=O)n3nc(Nc4ccccc4OC)sc3nc2c1 | 70.8µM* | 1.7%
Cc1cc(C)c(OCC(=O)Nc2ccc(NC(=O)c3ccco3)c(C)c2)c(Br)c1 | i | 9.1%
Cc1ccc(Cc2nc3ccccc3nc2SCC(=O)N2CCCCC2C)cc1 (centres undefined) | 50.1µM* | -18.9%
N[n+]1cccc2ccccc21 | i | 1µM*
O=C(O)c1ccc(Nc2nc(-c3ccc(Cl)cc3)cs2)cc1O | 79.4µM* | 25.8%
CC(C)=C(/C(=C/CS(=O)(=O)c1ccc(C)cc1)S(=O)(=O)c1ccccc1)S(=O)(=O)c1ccccc1 | i | -12.4%
SMILES | AID inhibitor | UDG counterscr
CCC1CN(C(=O)N2CCC(C(=O)NCc3cccc(OC)c3OC)CC2)c2cc(C)ccc2O1 (centres undefined) | i | -2.1%[57.5 µM]
C#CCNC(=O)CCSCc1csc(C)n1 | i | 1.2%
Cc1ccc(CNC(=O)C2CCCN(c3nc4ccccc4n4cccc34)C2)cc1 (centres undefined) | 79.4µM* | -8.6%[57.5 µM]
CC(C)(C)c1ccc(S(=O)(=O)N2CCC(c3ccncc3)CC2)cc1 | ? | -8.2%
CCOc1ccc(-c2nc(CSCC(=O)N3CCN(c4ccc(F)cc4)CC3)c(C)o2)cc1 | i | -8.7%
Cc1ccc(CNC(=O)c2ccc3nc(N4CCCCC4)sc3c2)cc1 | i | -8.6%
O=C(CCc1ccccc1)NC1CC(=O)N(c2ccccc2)C1 (centres undefined) | i | 3.1%
Cc1cccc(N2CCN(C(=O)c3c4c(nc5ccccc35)C(=O)N(C3CCCCC3)C4)CC2)c1C | 28.2µM* | 0.0%
Cc1ccc(C(=O)c2cn(Cc3ccccc3F)c3cc4c(cc3c2=O)OCCO4)cc1 | ? | -12.2%
Cc1cc(Nc2ccc(C(=O)O)c(O)c2)n2ncnc2n1 | i | ?
CCCc1cnc2c(c1SCc1cccc(C)c1)c(=O)n(C)c(=O)n2C | ? | -2.0%
Cc1cccc(C)c1OCCCCn1c(C2CC(=O)N(c3ccc(F)cc3)C2)nc2ccccc21 (centres undefined) | ? | 79.4µM*
COc1ccc(-c2noc(CSc3nnc(-c4ccccc4)n3C)n2)cc1 | i | -23.7%
Cc1ccc(-n2c(SCc3nc(-c4ccccc4C)no3)nnc2-c2ccncc2)cc1C | 31.6µM* | ?
O=C(c1ccc2c(Cl)c3c(nc2c1)CCCC3)N1CCN(c2cccc(Cl)c2)CC1 | 14.1µM* | -14.1%
COc1ccc(NC(=O)C(C)Oc2cccc(C)c2C)c2cccnc12 (centres undefined) | i | -0.4%

Bioassay records from PubChem.
